Sampled rows, rich in hits. Any-hit rate of the full collection: about 9.3%.
ELG1 repair inh: ELG1-dependent DNA repair inhibition. Potency, µM (series often up to 46.1 µM), for inactives: at the highest dose activity change, negative = inhibition, most hits filed as inhibitors. AID 504467. HEK293T ELG1-luciferase reporter, luminescence, 16 h; DNA damage induced by 5-fluorouridine. 2.3% of 330,000 active; also: % is scaled to controls: 0 for no effect and ±100 for the full control effect; nearly all actives have a fitted effect of over 55% in size
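Overnight (16 hr) co-exposure of 2,000 cells/well to 5-fluorouridine and compound at 37 °C preceded detection. Luciferase was quantified via ONE-Glo luminescence; loss of signal denotes inhibition.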
NPC1 prom act: activators of NPC1 promoter | 2.4% of 320,000 active | Potency, µM (series often up to 9.22 µM), inactives show at the highest dose activation, most hits filed as activators | AID 485313 | Huh7 NPC1 promoter luciferase reporter, 24 h; also: % of control where 0% means no effect; nearly all actives have a fitted effect of over 60% in size
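Quantitative HTS used a cell-based reporter: Huh7 cells stably bearing the NPC1 promoter upstream of luciferase were treated with compounds for 24 h, and promoter activation was read as luminescence.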
SMN2 splice up: increases expression of the SMN2 splice variant. 2.8% of 210,000 active. AID 1458. Potency, µM (doses to about 46.1 µM), for the others: at the highest dose activity change, positive = activation, actives largely listed as activators. HEK293 SMN2-luciferase splicing reporter, luminescence, 30-36 h; also: % of control where 0% means no effect; nearly all actives have a fitted effect of over 55% in size
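qHTS luciferase splicing reporter: luminescence rises when SMN2 exon 7 is included in transfected HEK293 cells. Compound exposure lasted 30-36 h at 37C, with 4.5 mM final sodium butyrate as control, followed by a ONE-Glo read.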
Rab9 promoter act: activates the Rab9 promoter. Huh7 Rab9 promoter-luciferase reporter, luminescence, 24 h. Potency, µM (highest dose often 9.22 µM), for the others: at the top dose activation, negative = inhibition, hits mostly activators. 2.8% of 320,000 active; also: % of control where 0% means no effect; nearly all actives have a fitted effect of over 60% in size
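Measured in stably transfected Huh7 cells bearing a Rab9 promoter–luciferase construct: 24 h compound treatment at 37 °C, followed by luminescence detection.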
FLuc counter: counter-screen for miR-21 project: firefly luciferase inhibitors or activators; purified FLuc, Km substrates, luminescence inhibition; Potency, µM (doses to about 57.5 µM), for inactives: at the highest dose activity change, negative = inhibition, usual class: inhibitors; P08659; 6.9% of 360,000 active;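 also: plate controls were vehicle for no effect and reference inhibitor for full effect; nearly all actives have a fitted effect of over 55% in size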
Target sequence (P08659 whole entry, looked up): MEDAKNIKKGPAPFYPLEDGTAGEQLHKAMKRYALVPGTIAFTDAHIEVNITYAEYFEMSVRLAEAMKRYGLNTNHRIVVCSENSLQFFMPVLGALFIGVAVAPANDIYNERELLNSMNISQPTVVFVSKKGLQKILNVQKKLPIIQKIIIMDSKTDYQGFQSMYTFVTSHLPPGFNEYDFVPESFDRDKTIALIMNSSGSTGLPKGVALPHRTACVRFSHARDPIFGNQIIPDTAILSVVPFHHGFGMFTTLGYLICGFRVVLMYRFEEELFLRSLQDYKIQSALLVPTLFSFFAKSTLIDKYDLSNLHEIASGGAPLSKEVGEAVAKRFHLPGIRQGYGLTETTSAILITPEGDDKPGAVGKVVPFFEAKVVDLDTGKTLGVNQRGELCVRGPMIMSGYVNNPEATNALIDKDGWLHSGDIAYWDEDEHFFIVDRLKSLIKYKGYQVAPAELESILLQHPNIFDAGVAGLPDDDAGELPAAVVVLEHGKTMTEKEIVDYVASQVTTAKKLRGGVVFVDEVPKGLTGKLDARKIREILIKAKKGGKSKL
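Biochemical qHTS of compounds, final roughly 60 µM downward over six points, against 10 nM purified firefly luciferase using Km concentrations of substrates (10 uM D-luciferin, 10 uM ATP) in Tris acetate pH 7.5 buffer; luminescence output.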
ELG1 genotox: induces genotoxicity in HEK293T cells with luciferase-tagged ELG1 | HEK293T ELG1-luciferase reporter, luminescence, 16 h | Potency, µM (highest dose often 46 µM), for the others: top-dose activity change, positive = activation, usual class: activators | 1.3% of 330,000 active | AID 504466; also: % of control where 0% means no effect; nearly all actives have a fitted effect of over 60% in size
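DMSO vehicle served as control against compound-treated ELG1-luciferase HEK293T cells; exposure lasted 16 hr at 37 °C and 5% CO2, followed by ONE-Glo luminescence detection after 30 min.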
* = called active by the depositor; ? = inconclusive; . = no result given; [ ] = another dose, or the depositor's remark. Calls follow the shape of the dose curve; as a rule, active = well fitted curve in the direction sought with a large enough effect; inconclusive = small, poorly fitted or top-dose-only effect, or another doubt; inactive = no such curve, though single readings can be large; an effect the other way counts as inactive or inconclusive. Potency is read from the fitted curve at half-maximal effect.

SMILES | ELG1 repair inh | NPC1 prom act | SMN2 splice up | Rab9 promoter act | FLuc counter | ELG1 genotox
CCS(=O)(=O)N1CCc2cc(C(=O)Nc3cccc(C(C)=O)c3)ccc21 | . | . | . | . | 0% | .
CCCCC(=O)NCc1nc2cccnc2n1Cc1ccc(OC)cc1 | . | . | . | . | -2% | .
COC(=O)c1ccc2[nH]c(C(C)(C)O)c(C)c2c1 | ? | ? | . | ? | 19µM* | ?
Cc1c(C)n(CCCN(C)C)c2ncnc(NCc3ccccc3)c12 | 24% | -5% | . | -4% | -1% | 1%
Cc1ccc(-c2csc(NC(=O)CSc3nc4ccccc4o3)n2)cc1 | ? | 26% | 14µM* | 25% | . | ?
O=C(NCCc1ccccc1)C(=O)NCC(c1ccco1)S(=O)(=O)c1cccs1 (configuration not stated) | . | . | . | . | 1% | .
Fc1ccc(-n2nnc(-c3ccccc3Br)n2)cc1 | 6% | 0% | . | 0% | 4% | -4%
Cc1cccc(NC(=O)C(C)Sc2nnc(-c3cccnc3)o2)c1 (configuration not stated) | ? | -2% | . | -4% | -5% | 16%
COc1ccc(-c2noc(-c3nnn(-c4ccc(C(C)C)cc4)c3C)n2)cc1OC | . | . | . | . | -9% | .
COc1cc(C(=O)Nc2cccc(S(=O)(=O)N3CCCC3)c2)cc(OC)c1C | 29µM* | -4% | . | -5% | -17% | -8%
c1ccc(CCc2cn(C[C@H]3CC[C@@H]([C@@H]4CC[C@H](Cn5cc(CCc6ccccc6)nn5)O4)O3)nn2)cc1 | ? | 2% | . | -4% | 4% | -2%
CCN1C(=O)/C(=C2\SC(N3CCOCC3)=NC2=O)c2ccccc21 | ? | 18% | . | 26% | 11µM* | 3%
Cc1cc(CC(=O)O)n(C)c1C(=O)c1ccc(Cl)cc1 | 4% | 1% | 7% | 1% | 1% | 4%
O=C(Nc1ccc(N2CCCC2)cc1)c1ccc2ccccc2c1 | ? | ? | 2.5µM* | 0.89µM* | 1.3µM* | ?
Cn1c(C(=O)NCCCN2CCCCCC2)cc2c(=O)n(C)c3ccccc3c21 | ? | -2% | 13µM* | -9% | 0% | ?
COc1ccc(OCCC(=O)N2CCCCC2)cc1 | ? | 30% | 18µM* | 29% | ? | 11%
CCn1nc(C)cc1-c1nnc(Sc2ncc([N+](=O)[O-])s2)n1C | ? | -54% | . | -57% | -3% | -22%
COc1ccc(C(=O)n2cc(C(=O)c3cc(C)ccc3O)cn2)cc1 | ? | -4% | ? | -10% | 5% | -7%
COc1ccccc1OCc1nnc(SCC(=O)Nc2ccc(N3CCOCC3)cc2)n1C | 14% | 4% | . | 16% | 12µM* | 1%
O=C(Nc1ccc(N2CCCCC2)c(S(=O)(=O)Nc2ccccc2Cl)c1)c1cccnc1 | 18µM* | . | . | . | . | -7%
Cc1ccc2c(c1)sc[n+]2Cc1ccccc1 | ? | 26% | 11% | 4% | 5.4µM* | ?
NC(=O)c1ccc(NC(=O)CSc2nnc(-c3ccncc3)n2Cc2ccco2)cc1 | 1% | 0% | . | -2% | 3% | -1%
O=C1N=c2ccccc2=C1c1sc(NS(=O)(=O)Cc2ccccc2)nc1O | 23% | 2% | . | -3% | 11µM* | 4%
Cc1cc2c(cc1C)CN(c1ccccc1)C2 | ? | 1.1µM* | . | 1µM* | 0.67µM* | 2.3µM*
CC(=O)c1cccc(NC(=O)CN(c2cc(C)cc(C)c2)S(=O)(=O)c2c(C)noc2C)c1 | . | . | -1% | . | -10% | .
SMILES | ELG1 repair inh | NPC1 prom act | SMN2 splice up | Rab9 promoter act | FLuc counter | ELG1 genotox
CCc1cccc(CC)c1NC(=O)COC(=O)C1(C)CC1(Cl)Cl (configuration not stated) | -3% | -3% | -8% | 8% | 1% | -5%
Cc1n[nH]c(=S)n1/N=C/c1ccc(OCc2ccc(Cl)cc2)cc1 | ? | 15% | -6% | 13% | 19µM* | 2%
Nc1c(C(=O)O)ccc2c1C(=O)c1ccccc1C2=O | -8% | 1% | -22% | -5% | 19µM* | 1%
Cc1cccc(N2CCN(C(=O)c3cc4n(n3)C(C(F)(F)F)CC(c3ccco3)N4)CC2)c1C (configuration not stated) | 21µM* | -2% | 0% | -11% | 1% | -24%
COc1ccc(-n2cc(CNCCc3cnc[nH]3)c(-c3cccc(F)c3)n2)cc1 | 1% | -5% | -84% | -21% | 19µM* | 2%
CCOc1ccc(OCCC(=O)OCC(=O)c2c(N)n(C)c(=O)n(C)c2=O)cc1 | 18% | -2% | . | -3% | -18% | -1%
Cc1cccc(NC(=S)NC(=O)/C=C/c2ccccc2)n1 | ? | ? | 12% | 2.5µM* | -2% | 5%
C=CCSC1=N/C(=C\C=C\c2ccco2)C(=O)S1 | 8% | 6% | 7% | 2% | 13µM* | 1%
O=C(c1ccc(Br)cc1)N(Cc1ccco1)C1CCS(=O)(=O)C1 (configuration not stated) | 8% | -6% | . | 0% | 3% | -1%
COc1cccc(/C=C/C(=O)OCC(=O)Nc2cccc(S(=O)(=O)N(C)C)c2)c1 | 9% | 0% | -21% | -7% | 11µM* | 22%
O=c1[nH]c(CN2CCN(S(=O)(=O)c3ccccc3C(F)(F)F)CC2)nc2sc3c(c12)CCCC3 | 16µM* | -3% | -12%[1.84 µM] | -3% | 1% | -4%
CCN(CC)C(=O)CN1C(=O)/C(=C/c2ccccc2)SC1=S | 7% | -5% | . | -2% | ? | -3%
CCOC(=O)c1csc(NC(=O)COc2ccc(Cl)cc2Cl)n1 | -5% | -2% | -8% | -8% | 24µM* | 0%
CCCCC(=O)Nc1nnc(CCOC)s1 | -13% | 0% | 2% | -13% | ? | -3%
CC(C)n1ncc2c(C(=O)Nc3ccc(S(C)(=O)=O)cc3)cc(C3CC3)nc21 | ? | -2% | . | -2% | 3% | -1%
O=C(Nc1nc2ccsc2c(=O)s1)c1ccco1 | ? | ? | . | ? | 15µM* | ?
COc1cc(C=O)ccc1OCc1ccccc1Br | ? | ? | ? | ? | 9.5µM* | ?
O=S(=O)(NCCc1ccc(F)cc1)c1ccc(F)cc1Br | -1% | . | . | . | . | 2%
CN(CC(=O)Nc1ccccc1Br)C(=O)CN1CCN(Cc2cccc(Cl)c2)CC1 | 18µM* | . | . | . | . | -8%
COc1cccc(N2CCN(C(=O)c3ccc(NC(=O)c4nsc5ccccc45)cc3)CC2)c1 | . | . | . | . | 1.2µM* | .
